Tau fluor cs: counter-screen for tau fibril formation inhibitors. tau K18 P301L Alexa594 fluorescence, heparin fibrillization. Potency, µM (top dose mostly 57.7 µM), inactives show at the top dose activity change, negative = decrease. 280,000 compounds, 0.93% hits; further: potency means the concentration at half of the fitted maximal effect; nearly all actives have a fitted effect of over 55% in size
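Human tau K18 P301L (15 uM unlabeled, 0.24 uM Alexa 594-labeled) in 100 mM sodium acetate pH 7 with 20 uM heparin, 6 hr at 37 C. ThT 30 uM added, 1 hr ambient; Alexa 594 FP and total fluorescence read at 555/632 nm.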
Coupling enz: inhibits coupling enzyme system, counter-screen for aldolase hits | coupling enzyme system counterscreen, AmpLite Red fluorescence | activity change, negative = inhibition, % at 58.2 µM, hits read low | 290,000 compounds, 0.67% hits | AID 2472; in the data active means activity change below about -30%
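First, compound is pin-transferred into glyceraldehyde-3-phosphate coupling-enzyme reagent at 57.5 uM final and held 10 min at RT. Next, substrate, coupling system and AmpLite Red are added. After 20 min RT, fluorescence (525/598 nm) is read.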
Tau fibril FP: blocks human tau fibril formation measured by polarization; P10636; K18 P301L tau heparin fibrillization, Alexa594 FP, 6 h; Potency, µM (doses to about 57.7 µM), for the others: at the top dose activity, negative = inhibition, hits mostly inhibitors; 280,000 compounds, 0.39% hits; AID 1468; further: potency means the concentration at half of the fitted maximal effect; nearly all actives have a fitted effect of over 55% in size
Target sequence (P10636 561-689 P618L limits assumed): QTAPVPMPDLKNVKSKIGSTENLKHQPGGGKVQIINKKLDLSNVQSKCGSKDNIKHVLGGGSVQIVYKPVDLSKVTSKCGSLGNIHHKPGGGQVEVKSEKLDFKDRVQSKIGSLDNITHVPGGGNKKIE
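Read-out: fluorescence polarization of Alexa 594-labeled tau (0.24 uM), 555 nm excitation, 632 nm emission. Mixtures held 15 uM unlabeled K18 P301L, compound and 20 uM heparin, pH 7 acetate buffer, incubated 6 hr at 37 C.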
Tau ThT inhib: tau fibrillization inhibition (ThT binding); Potency, µM (doses to about 57.4 µM), without a hit: top-dose activity, negative = inhibition, actives largely listed as inhibitors; P10636; recombinant tau K18 P301L, heparin-induced fibrillization, ThT fluorescence; AID 1460; 270,000 compounds, 2.1% hits; further: potency means the concentration at half of the fitted maximal effect; nearly all actives have a fitted effect of over 55% in size
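Using a mix of unlabeled (15 uM) and Alexa 594-labeled (0.24 uM) tau K18 P301L, heparin-triggered fibrillization over 6 hr at 37 C was scored by ThT fluorescence.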
The depositor's hits bear a star; ? = inconclusive; . = no result shown; ! = a repeat was not active; [ ] = another dose, or the depositor's remark. In the library only some 2.7% were active in any assay of this set; here they are far more common. Unless noted, the call rests on the fitted dose curve; in most records, active means well fitted curve in the direction sought with a large enough effect; inconclusive means small, poorly fitted or top-dose-only effect, or another doubt; inactive means no such curve, though single readings can be large; an effect the other way counts as inactive or inconclusive. On the % scale 0 is the no-effect control and ±100 the full control effect.

SMILES	Tau fluor cs	Coupling enz	Tau fibril FP	Tau ThT inhib
CCOc1cc(/C=N/NC(=O)c2ccc(-c3csc(Nc4ccc(C)cc4)n3)cc2)ccc1OCC(=O)O	?	3.2	7.2%	2.82µM*
COC(=O)CCC(=O)OC1(C)C(=O)C=C2C=C(C3CC3)N(C3CC3)C=C2C1=O (configuration not stated)	-9.2%[11.6 µM]	-46.6*!	?	?
Oc1cc(Br)ccc1C=Nc1ccc(N2CCCCC2)cc1	?	-6.1	-7.9%	14.1µM*
N#CC(C#N)=Cc1cc2ccccc2nc1N1CCOCC1	-7.8%	0.0	-13.2%	?
CCCN1C(C(=O)c2ccccc2)=C(OC(=O)COc2ccccc2)c2ccccc2S1(=O)=O	-24.9%	.	6.0%	?
O=C(NCCN1CCOCC1)C1(C(F)(F)F)C/C(=C\CCO)CCCO1 (configuration not stated)	.	2.2	.	.
CC(C)(C)C(=O)[C@@H]1[C@@H]2C(=O)N(C3CCCCC3)C(=O)[C@@H]2[C@H]2c3ccccc3C=CN12	?	-23.9	?	31.6µM*
CCOC(=O)c1noc2ncnc(NCc3ccccc3OC)c12	-10.9%	.	-9.6%	-7.7%
O=C(N/N=C/c1ccc(Br)cc1)c1cc[n+]([O-])cc1	.	0.9	.	.
COc1ccc(-c2ccnc3nc(Sc4ncc(C(F)(F)F)cc4Cl)nn23)cc1	?	-5.9	-13.2%	-9.9%
COc1cccc(C2SCC(=O)N2c2ccc(Cl)cc2)c1OC (configuration not stated)	0.5%	1.8	?	1.0%
Cc1ccc(OC2C(O)COC2/C=C/C#Cc2ccc(C(C)(C)C)cc2)cc1 (configuration not stated)	-14.9%[11.6 µM]	-2.9	0.0%[11.6 µM]	-8.4%[11.5 µM]
CCOc1ccc(CCNC(=O)CN2C(=O)C(CC)Oc3ccccc32)cc1OCC (configuration not stated)	-8.6%	.	-8.4%	-2.7%
CCOc1c(OC(C)=O)ccc(/C=C2\N=C(SCC)SC2=O)c1[N+](=O)[O-]	17.8µM*[quencher]	0.4	?	14.1µM*
CCC(NC(=O)Nc1ccc(O)cc1)(C(F)(F)F)C(F)(F)F	?	-42.6*	?	?
Clc1ccccc1/C=N/NC1=Nc2cccc3cccc1c23	-28.5%	-1.8	2.7%	2µM*
O=C(Oc1csc(=S)n1C(=O)c1ccccc1)c1ccccc1	-25.3%	-0.5	-16.4%	11.2µM*
Cc1cc(S(=O)(=O)Nc2ccc(O)c(Sc3nc4ccccc4s3)c2)ccc1Cl	10µM*[quencher]	.	?	?
O=C(CN1C(=O)COc2ccc(S(=O)(=O)N3CCCCCC3)cc21)N1CCN(c2ccccc2)CC1	-21.8%	.	-14.4%	-11.5%
O=[N+]([O-])c1ccc(-c2cnc(SCc3ccccc3Cl)[nH]2)cc1	15.8µM*[quencher]	-1.7	-4.0%	14.1µM*
CCN(CC)c1cc(C)c2cc(NC(=O)CNC(C)=O)ccc2n1	2.9%	0.0	-0.7%	-0.4%
C=CCCC(=O)Nc1nc(C)c(-c2csc(Nc3cccc(OC)c3)n2)s1	?	0.8	?	14.1µM*
CC1=NN(c2cccc(C(=O)O)c2)C(=O)/C1=C\C=C/c1ccccc1	?	-3.0	?	7.08µM*
O=[N+]([O-])c1cc2c(cc1C=Nc1ccccc1)OCO2	-16.7%	.	-7.9%	?
Cc1ccc(Nc2nc(N)c([N+](=O)[O-])c(NCCO)n2)cc1C	0.1%[0.0958 µM]	-0.6	-8.0%[0.0958 µM]	.
SMILES	Tau fluor cs	Coupling enz	Tau fibril FP	Tau ThT inhib
Cc1ccc(NC(=O)CSc2ccc3nnc(CCNS(=O)(=O)c4ccccc4)n3n2)cc1Cl	-29.3%	.	-1.3%	0.3%
COc1ccc(C(=O)N/N=C/c2c[nH]c3ccccc23)cc1	.	3.1	.	.
COc1ccc(OC)c2c1C(=O)c1ccccc1C2=O	-25.9%	-19.8	?	35.5µM*
CCOCCCn1c(=N)c(C(N)=S)cc2c(=O)n3cccc(C)c3nc21	2.1%	-45.1*	-7.5%	-14.5%
CCOc1cc2c(cc1OCC)C(CC(=O)OC)N(C(=O)Nc1cc(OC)ccc1OC)CC2 (configuration not stated)	-4.3%	.	2.7%	-0.4%
CCN1CCN(c2cc(C)c3cc(NC(=O)/C=C/c4cccc(Cl)c4)ccc3n2)CC1	3.55µM*[quencher]	.	3.0%	3.16µM*
O=[N+]([O-])c1ccc(Sc2cccc3cccnc23)c2cccnc12	-29.2%	-33.9*	-16.9%	?
Cc1nc(N)sc1-c1csc(Nc2ccccc2)n1	25.1µM*[quencher]	-12.9	?	11.2µM*
COc1ccc(CNc2oc(-c3cccc4ccccc34)nc2C#N)cc1	8.91µM*[quencher]	3.1	-6.6%	-17.0%
CCOC(=O)c1c(C)[nH]c(C2=NNC(=NC3CC3)SC2)c1C	?	-2.7	?	15.8µM*
C/C(=N/Nc1nc(-c2ccccc2F)nc2ccccc12)c1ccccc1O	?	-0.3	6.4%	10µM*
CC(=O)NNc1cc(C)nc(N)n1	-4.9%	1.7	-3.8%	.
COc1ccc(C(=O)Nc2cc(OC)c(NC(=O)c3ccco3)cc2OC)cc1	?	-35.2*	4.6%	?
C/C(=N\NC(=O)c1cc2ccccc2cc1O)c1ccc2c(c1)OCO2	?	-3.6	1.0%	7.08µM*
CN(C)c1ccc(-c2nnc3n(Cc4ccccc4)c(=O)c4ccccc4n23)cc1	-18.2%	.	-1.5%	-0.2%
COc1ccccc1CNC(=O)c1c(O)nc2cc(C)ccn2c1=O	5.4%	.	5.0%	9.6%
CCOC(=O)c1cccc(NC(=O)c2cc3ccccn3n2)c1	-24.6%	.	1.4%	?
COCCCNC(=O)c1ccc(-n2c(-c3ccccc3)cc3c2CCCC3)cc1	-24.5%	.	?	-10.5%
CSc1ccccc1NC(=O)C(=O)c1c[nH]c2ccccc12	?	-3.3	10µM*	-1.5%
COc1ccc(NC(=O)c2ccco2)cc1N	-10.1%	-40.6*	-6.5%	-15.8%
CCOC(=O)c1c(C)oc2c1cc(O)c1ccccc12	-25.9%	-14.5	?	?
Cc1csc(NC(=O)CSc2nsc(SCC(=O)Nc3nc(C)cs3)c2C#N)n1	10µM*[quencher]	2.3	-12.5%	3.98µM*
O=S(=O)(Nc1ccc(O)c(Sc2nc3ccccc3s2)c1)c1cc(Cl)ccc1Cl	10µM*[quencher]	.	?	?
Cc1ccc(CNc2oc(C)nc2C#N)cc1	11.2µM*[quencher]	2.8	?	?
CC1CCN(S(=O)(=O)c2cn(CC(=O)Nc3ccc(F)c(Cl)c3)c(=O)c3ccccc23)CC1	?	.	10µM*	-6.8%
CCC(C)NC(=O)CSc1nc2ccc(N3CCOCC3)cc2c(=O)n1CCc1ccccc1 (configuration not stated)	-22.9%	-22.1	6.7%	-11.6%
CCOc1ccc(/C=C/C(=O)Nc2ccc3nc(N(CC)CC)cc(C)c3c2)cc1OC	?	.	?	7.08µM*
